Screening results (PubChem)
USP8 inh – inhibitors of human USP8 deubiquitinase; Ubiquitin carboxyl-terminal hydrolase 8 (Homo sapiens), P40818; actives 4.2% (n = 47,000); AID 1645853, 2021; inhibition, % at 20 µM; purified USP8, Ub-rhodamine cleavage fluorescence, 30 min
UCHL1 block – inhibitors of human UCHL1 deubiquitinase; Ubiquitin carboxyl-terminal hydrolase isozyme L1 (Homo sapiens), P09936; purified UCHL1, Ub-rhodamine cleavage fluorescence; inhibition, % at 20 µM; actives 0.2% (n = 47,000); AID 1645859, 2021
USP10 block – inhibitors of human USP10 deubiquitinase. Ubiquitin carboxyl-terminal hydrolase 10 (Homo sapiens), Q14694. purified USP10, Ub-rhodamine fluorescence, 60 min. inhibition, % at 20 µM. actives 1.1% (n = 47,000)
USP7 block – inhibitors of human USP7 deubiquitinase. Ubiquitin carboxyl-terminal hydrolase 7 (Homo sapiens), Q93009. purified USP7, Ub-rhodamine cleavage fluorescence. inhibition, % at 20 µM. actives 0.3% (n = 47,000)
Starred values were filed as active, the others as inactive; . = not tested or not shown. Most compounds without a hit are left out; they make up all but 5% or so of the library. Rule as the data show it: active = inhibition above about 30%; inactive = the rest.

SMILES	USP8 inh	UCHL1 block	USP10 block	USP7 block
CCCn1c2ccccc2n2c(C(C)=O)c(-c3ccccc3)nc12	3	10	8	8
CSc1cccc(NC(=O)c2cc(-c3cccnc3)n[nH]2)c1	97*	4	27	.
O=c1[nH][nH]c(=O)c2n[nH]nc12	92*	-1	-4	-134
O=C(c1c(F)cccc1F)N1CCCC(c2[nH]nc3nccnc23)C1 (stereo unspecified)	30*	-1	0	0
CN1CCCC(OC(=O)c2cc(Cl)cc(Cl)c2)C1 (stereo unspecified)	32*	3	4	-6
Oc1cc(OCCN2CCOCC2)ccc1-c1[nH]ncc1-c1ccc(Cl)cc1	84*	4	2	0
CN(C)c1ncccc1-c1nc2cc(Cl)c(Cl)cc2s1	1	4	2	-96
Cn1c(=O)[nH]c(=O)c2c1nc(N1CCc3ccccc3C1)n2CCSc1nnnn1-c1ccccc1	86*	-4	19	-2
Cc1ccc(C(=O)/C=C/c2ccc3c(c2)OCCO3)c(OCc2ccccc2)c1	-74	7	5	16
CCC(C(=O)NC1CCCCC1)(C(F)(F)F)C(F)(F)F	6	3	-3	5
O=C(NCc1ccccn1)c1cn(-c2cccc(Cl)c2)nn1	-1	-3	3	-9
Cc1cc2c(cc1CCc1cc3c(cc1C)OCO3)OCO2	-6	-1	3	2
O=C(NC1(O)C(=O)c2ccccc2C1=O)c1ccc(-c2csnn2)cc1	93*	19	6	-45
N#Cc1cccc(NC(=O)CC(=O)Nc2ccc3nc4n(c(=O)c3c2)CCCCC4)c1	56*	0	9	9
COc1ccc(C(=O)Nc2cccc(N3CCCCC3=O)c2)cc1	4	3	1	6
Cc1nc2c(-c3cccs3)cnn2c(C)c1C	-22	-7	-12	-22
O=C1NC(=O)/C(=C/c2ccc(OC(=O)c3ccc(Cl)cc3Cl)cc2)N1	94*	4	45*	5
COc1ccccc1N1CCN(C(=O)Cc2ccccc2[N+](=O)[O-])CC1	-5	-2	-2	-5
O=C(c1cnn2ccccc12)N1CCN(S(=O)(=O)/C=C/c2ccccc2)CC1	5	1	2	5
O=C(NCc1ccc2c(c1)OCO2)c1cc2c(s1)-c1ccccc1OC2	56*	3	25	10
O=C(COc1ccccc1-c1nnc(-c2ccccc2)o1)NCc1ccc(F)cc1	56*	3	3	4
COc1cccc(-c2nc(C(N)=O)c3[nH]c(=O)n(-c4ccc5c(c4)OCO5)c3n2)c1O	31*	4	0	4
COc1ccc(CCC(=O)Nc2cccc3ccccc23)cc1OC	26	3	-2	3
COc1ccc(C(CNC(=O)c2cc(-c3ccc(Cl)cc3)on2)N2CCOCC2)cc1 (stereo unspecified)	40*	-1	25	8
O=C(Cn1ccc2ccc(N3CCOCC3)nc21)NCc1cccc(F)c1	-250	-68	0	-135
SMILES	USP8 inh	UCHL1 block	USP10 block	USP7 block
Cc1ccc(-c2ncc(C(=O)Nc3ccccc3Cl)c(-c3ccncc3)n2)cc1	31*	-25	-10	-53
COc1ccc(Cl)cc1NC(=O)C1[C@@H]2C(=O)N(Cc3ccc4c(c3)OCO4)C(=O)[C@@H]2[C@H]2c3ccccc3C=CN12 (stereo partly specified)	72*	-155	-5	-114
Cc1cccc2cc(CN(Cc3cccnc3)S(=O)(=O)c3ccccc3)c(=O)[nH]c12	4	0	-3	-1
N=C1C(c2nc3ccccc3s2)=C(O)CN1Cc1cccc(F)c1	0	-6	-6	0
CC(=O)Nc1nc2n(n1)C(c1ccccc1)CC(=O)N2 (stereo unspecified)	3	-1	5	1
Cc1cc(N2CC3(CCCCC3)OC2=O)nc(C2CCN(S(C)(=O)=O)CC2)n1	31*	5	-1	5
O=C1C/C(=C\c2ccc3c(c2)OCO3)Cc2ccccc21	6	2	9	3
Cc1cc(=O)n2[nH]c(C(c3ccccc3)c3ccccc3)nc2n1	0	1	6	4
O=C(CC1C(=O)Nc2nc(-c3ccccc3)nn21)Nc1cccc2ccccc12 (stereo unspecified)	41*	0	29	6
COc1ccc(NC(=O)Cc2cc(OC)c(OC)c(OC)c2)cc1S(=O)(=O)Nc1ccc(Br)cc1	-10	6	3	2
Cn1nccc1-c1cccc(-c2noc(-c3cccc(NC(=O)c4ccco4)c3)n2)c1	-22	0	-6	-10
Cc1cc(O)cc2c1C(=O)c1c(O)ccc(O)c1C2=O	-59	-21	-4	-47
CN(C)C(=O)NC[C@H]1OC[C@@H]2CCN(Cc3cccc(C#N)c3)C[C@@H]21	-78	-1	-1	0
COc1cccc2cc(C(=O)Nc3nc(-c4ccncc4)cs3)oc12	49*	11	48*	49*
Cc1cn2nnc(C(=O)Nc3ccc(OC(F)(F)F)cc3)c2c(=O)[nH]1	54*	2	24	10
COc1ccccc1OC(C)C(=O)Nc1ccc2nsnc2c1 (stereo unspecified)	73*	6	4	-4
COc1ccccc1/C=C(\C(=O)N1CCN(Cc2ccccc2)CC1)c1ccccc1	7	7	13	8
COc1cccc2cc(C(=O)NCc3cnn4ccccc34)oc12	-18	-1	-1	1
COC(=O)c1cc2c(ccn2C)n1CC(=O)N(C1CCCCC1)C1CCCCC1	49*	-7	-5	0
O=c1c(-c2nc(-c3ccncc3)no2)cccn1Cc1c(F)cccc1Cl	51*	-3	-7	20
COc1ccc(OCc2nc(-c3cc(C)nc4ccccc34)no2)cc1	2	8	-6	5
O=C(c1cncc(NS(=O)(=O)c2ccccc2)c1)N1CCN(Cc2ccc3c(c2)OCO3)CC1	0	-2	2	0
CCc1ccc(S(=O)(=O)Nc2ccc(-c3nnc(-c4ccccc4)o3)cc2)cc1	32*	9	47*	18
O=C(CCCCn1c(=O)c2ccccc2n(CC(=O)Nc2ccc(F)c(Cl)c2)c1=O)NCc1ccco1	59*	7	12	0
